An excerpt weighted towards active compounds, which were near 11% of everything screened.
FLuc inh: Photinus pyralis luciferase inhibition. 76,000 compounds, 2.5% hits. Potency, µM (top dose mostly 115 µM), most hits filed as inhibitors. P08659. AID 1347043. purified P. pyralis luciferase, luminescence, biochemical; also: nearly all actives have a fitted effect of over 65% in size
Target sequence (P08659 whole entry, looked up): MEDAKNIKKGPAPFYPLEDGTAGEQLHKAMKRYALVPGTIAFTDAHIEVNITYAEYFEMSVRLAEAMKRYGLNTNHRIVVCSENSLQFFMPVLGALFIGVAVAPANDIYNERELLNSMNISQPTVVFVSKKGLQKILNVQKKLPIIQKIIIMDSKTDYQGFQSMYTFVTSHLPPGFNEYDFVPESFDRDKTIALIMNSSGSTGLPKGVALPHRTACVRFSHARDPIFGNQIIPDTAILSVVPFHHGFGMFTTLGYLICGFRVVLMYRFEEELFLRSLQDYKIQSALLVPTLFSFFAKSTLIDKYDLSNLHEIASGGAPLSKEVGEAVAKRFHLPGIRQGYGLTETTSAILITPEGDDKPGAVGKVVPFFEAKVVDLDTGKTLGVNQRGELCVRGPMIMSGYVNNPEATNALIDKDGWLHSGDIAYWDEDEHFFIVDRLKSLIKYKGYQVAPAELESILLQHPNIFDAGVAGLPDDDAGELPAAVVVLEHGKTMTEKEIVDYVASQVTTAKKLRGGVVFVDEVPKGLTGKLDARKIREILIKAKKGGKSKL
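Purified P. pyralis luciferase (10nM final) in 50mM Tris acetate pH 7.5, 10mM Mg acetate, 0.01% Tween-20, 0.05% BSA with 10uM D-luciferin and 10uM ATP. Compounds titrated qHTS. Luminescence imaged on CCD.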
HEK cytotox: cytotoxic compounds in HEK 293 cells. HEK 293 viability, ATP luminescence (CellTiter-Glo), 48-72 h. Potency, µM (doses to about 115 µM), without a hit: top-dose activity change, negative = cytotoxicity, actives largely listed as inhibitors. 94,000 compounds, 6.6% hits; also: nearly all actives have a fitted effect of over 60% in size
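ATP-coupled CellTiter-Glo luminescence served as viability read-out, recorded 10 min after reagent addition at room temperature. HEK 293 cells, 250 cells/well, had been incubated with pintool-transferred compound for 48 or 72 hr at 37 degree Celsius.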
hNpr1 antagonist: antagonists of human natriuretic peptide receptor Npr1; HEK293 hNpr1 GloSensor cGMP, ANP-stimulated luminescence; AID 1347048; Potency, µM (doses to about 46.3 µM), inactives show top-dose activity change, negative = inhibition, most hits filed as inhibitors; 76,000 compounds, 1.6% hits; P16066; calls by dose curve; also: nearly all actives have a fitted effect of over 60% in size
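Compound pre-incubated 30 min at room temperature on GloSensor-loaded HEK293 cells stably carrying hNpr1 and the pGS-40F cGMP biosensor. Stimulation uses hNppA at 0.1 nM final; luminescence is taken at baseline and 20 min post-agonist.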
NIH3T3 tox: NIH 3T3 cell cytotoxicity; AID 1345082; 94,000 compounds, 4.3% hits; Potency, µM (series often up to 96.7 µM), for the others: top-dose activity change, negative = cytotoxicity, actives largely listed as inhibitors; NIH 3T3 viability, CellTiter-Glo ATP luminescence, 48-72 h; also: nearly all actives have a fitted effect of over 55% in size
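Luminescent ATP readout (CellTiter-Glo, 10 min RT) after 48 or 72 hr compound exposure of NIH 3T3 cells seeded at 400 cells/well in 1536-well format; quantitative HTS.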
An asterisk follows results filed as active; i = inactive; ? = inconclusive; nt = no result given; ! = repeats disagree; [ ] = remark or other dose. Unless noted, calls follow the shape of the dose curve; as a rule, active = well fitted curve in the direction sought with a large enough effect; inconclusive = small, poorly fitted or top-dose-only effect, or another doubt; inactive = no such curve, though single readings can be large; an effect the other way counts as inactive or inconclusive. % is scaled to controls: 0 for no effect and ±100 for the full control effect; potency is read from the fitted curve at half-maximal effect.

SMILES	FLuc inh	HEK cytotox	hNpr1 antagonist	NIH3T3 tox
Cc1cc(OCCN(C)C)c(C)c2c1CC[C@@H]([C@H](C)C(=O)NCc1ccccc1)C2	i	50µM*	-7%[70.6 µM]	56µM*
Cc1nn(-c2ccccc2[N+](=O)[O-])c(C)c1[C@@H]1C=C[C@@H](NCc2ccco2)C1	i	89µM*	-17%[70.6 µM]	?
OCC1CN(C2CCC2)CC12CCN(Cc1ccc(F)cc1)CC2 (stereo not drawn)	i	45µM*	-10%	?
CC(C)n1cc(CN2CCCN(S(=O)(=O)c3ccccc3)CCC(=O)NCC2)c2ccccc21	i	?	0%	?
CN(C)c1ccc(CN2CC[C@H](c3nc4cc(Cl)ccc4o3)C2)cc1	?	?	?	112µM*
O=C(C1CCCN([S+](=O)([O-])c2cccs2)C1)N1CCC(N2CCOC2=O)CC1 (stereo not drawn)	nt	-1%	nt	-9%
Cc1nc(N2CCN(C(=O)c3ccc(Cl)cc3)CC2)cc(C(F)(F)F)n1	i	?	7%	?
CN1CCCN(S(=O)(=O)c2cccc(Cl)c2)c2ccccc21	i	40µM*	-20%	?
O=C(c1ccncc1)N1CCC(Oc2ccccc2-c2nc(-c3ccccc3)no2)C1 (stereo not drawn)	?	40µM*	1%	?
CN1CC(=O)N(c2ccccc2F)Cc2c(NC3CCNCC3)ncnc21	nt	i	nt	i
CC(NC(=O)C1CCN(C(=O)c2ncn3c2COC(c2ccc(F)cc2)C3)CC1)c1ccc(F)cc1 (stereo not drawn)	i	10%	4%	i
CCOc1ccc(C(=O)N2CCN(C(=O)c3nnn4c3COC(c3ccc(Cl)cc3)C4)CC2)cc1 (stereo not drawn)	i	8%	-4%	i
COc1cccc(NC(=O)c2ccc3c(c2)NC(C)(COc2cccnc2)CO3)c1 (stereo not drawn)	?	50µM*	22µM*	?
Cc1cc(C)c(CNC(=O)c2cc(-c3ccc(CO)cc3)cc3c2OCCN3C)c(=O)[nH]1	i	89µM*	0%[70.6 µM]	13µM*
COc1cc(F)ccc1-c1cnc2n[nH]c(-c3sccc3C)c2n1	i	45µM*	-10%[70.6 µM]	?
O=C(C1Cn2cccc2C(=O)N1Cc1cccnc1)N1CCN(c2ncccn2)CC1 (stereo not drawn)	i	i	4%	i
O=C(C1CC1)N1CCC2(CC1)CC(c1cccc(C(F)(F)F)c1)=NO2	nt	56µM*	nt	?
Cc1ccccc1C(=O)N(C)Cc1ccc(-c2ccccc2)cc1	i	?	?	50µM*
O=C(Nc1ccc(Cl)cc1)N1CCCC(c2nn(-c3ccccn3)c(=O)[nH]2)C1 (stereo not drawn)	nt	40µM*	nt	35µM*
COCCOCC1(CNC(=O)c2cnccn2)C[C@@H](O)[C@@H](O)C1 (stereo partly drawn)	i	4%[172 µM]	6%[70.6 µM]	-6%[138 µM]
CN(C)c1ccc(-c2noc([C@@H]3CCCN3CC3CCCCC3)n2)cn1	35µM*	?	?	79µM*
NC(=O)c1ccc(Nc2cnc3ccc(-c4ccccc4)nn23)cc1	i	?	-10%[70.6 µM]	28µM*
Cc1cccc(-c2noc([C@@H]3Cc4nc[nH]c4CN3C(=O)Nc3cccc(C#N)c3)n2)c1	35µM*	89µM*	-21%[70.6 µM]	63µM*
CS(=O)(=O)c1ccc(CN2C[C@H](O)C[C@H]2c2nc(-c3ccc(F)cc3)no2)cc1	45µM*	-25%[172 µM]	-3%[70.6 µM]	-12%[138 µM]
O=C(c1ccccc1Cl)N1CCc2nc(-c3ccc(Cl)cc3)nc(-c3ccccc3)c2C1	?	25µM*	-2%	?
CCS(=O)(=O)c1ccc2oc([C@H]3CCN(C(C)C)C3)nc2c1	i	-22%[172 µM]	-1%[70.6 µM]	-16%[138 µM]
O=C(Nc1ccc2ncnc(N3CCCCC3)c2c1)c1ccc(F)cc1F	i	?	-15%	?
CN(C)c1cccc(NC(=O)Cc2c[nH]c3ncc(-c4cccnc4)cc23)c1	i	?	-25%[70.6 µM]	?
Cc1ccc(-c2ccc3c(n2)CN(C)C(=O)CO3)cc1	89µM*	?	?	?
CSc1ccc(-c2cccc(C(=O)NCCNC(=O)c3ccccc3)c2)cc1	nt	?	nt	-29%
